Eight compounds from PubChem BioAssay (NCATS) can be followed below.

Values joined by “and” are separate entries in the source; they are usually repeats but may differ in a detail not shown here. Equal entries are not always repeated. Records with an inconclusive call do not appear. Where a structure was tested more than once in an assay, its records may differ in their call. Active and inactive are the calls of the source. Unless noted, calls follow the shape of the dose curve; as a rule, active = well fitted curve in the direction sought with a large enough effect; inconclusive = small, poorly fitted or top-dose-only effect, or another doubt; inactive = no such curve, though single readings can be large; an effect the other way counts as inactive or inconclusive.

One assay relates to C33A. In words: Primary qHTS to identify gynecologic anti-cancer compounds using libraries of approved drugs and bioactive compounds (AID 1345084). Also: nearly all actives have a fitted effect of over 55% in size. Also: potency is read from the fitted curve at half-maximal effect. The following applies: Gynecologic cancer cell panel viability, ATPlite luminescence, 48 h; series mostly up to 57.5 µM. Summed up: (§1)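 Cytotoxicity screen measuring ATP content by luciferase luminescence. Each compound is applied at five concentrations for 48 h at 37 C with 5% CO2.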

The test system of the next assay is CASKI. Described as above. The following applies: Gynecologic cancer cell panel viability, ATPlite luminescence, 48 h; series mostly up to 57.5 µM. Summed up: as §1
For another assay, the system named is Es-2. The description is as above. The following applies: Gynecologic cancer cell panel viability, ATPlite luminescence, 48 h; series mostly up to 57.5 µM. Summed up:
as §1

Another assay deals with HeLa. The description is as above. The following applies: Gynecologic cancer cell panel viability, ATPlite luminescence, 48 h; series mostly up to 57.5 µM. Put shortly: as §1
Another assay deals with Hek293T. The assay is described as above. The following applies: Gynecologic cancer cell panel viability, ATPlite luminescence, 48 h, control line for the selectivity index; series mostly up to 57.5 µM. Summed up: as §1
For a further assay, the system named is JEG-3. The description is as above. The following applies: Gynecologic cancer cell panel viability, ATPlite luminescence, 48 h; series mostly up to 57.5 µM. Summed up:
as §1

Another assay has as its system OV90. The description is as above. The following applies: Gynecologic cancer cell panel viability, ATPlite luminescence, 48 h; series mostly up to 57.5 µM. Summed up:
as §1

The test system of a further assay is PA-1. Described as above. The following applies: Gynecologic cancer cell panel viability, ATPlite luminescence, 48 h; series mostly up to 57.5 µM. Put shortly: as §1
For a further assay, the system named is SKOV3. The assay is described as above. The following applies: Gynecologic cancer cell panel viability, ATPlite luminescence, 48 h; series mostly up to 57.5 µM. Put shortly: as §1
Another assay has as its system Tov-21-G. Described as above. The following applies: Gynecologic cancer cell panel viability, ATPlite luminescence, 48 h; series mostly up to 57.5 µM. Summed up: as §1
The subject of another assay is Tov112D. The assay is described as above. The following applies: Gynecologic cancer cell panel viability, ATPlite luminescence, 48 h; series mostly up to 57.5 µM. Summed up:
as §1

Assay [1] is described as follows: Drug repurposing screens with cells derived from glioblastoma tumor samples (AID 1345199). Also: nearly all actives have a fitted effect of over 40% in size. Also: potency is read from the fitted curve at half-maximal effect. As to activity, negative = cell killing: % is scaled to controls: 0 for no effect and ±100 for the full control effect. The following applies: GBM patient neurospheres viability, ATP luminescence, 48 h. Summed up:
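Four patient lines of CD133+ GBM neurospheres were screened at several concentrations; hits were retested in those lines plus three slower-growing GBM lines, using 48-hour treatment and ATP-based viability.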

Assay [2] is described as follows: qHTS assay for small molecule activators of the human pregnane X receptor (PXR) signaling pathway (AID 720659; call rule not given here; also: 0% is about no effect).
The target in assay [3] is Nuclear receptor subfamily 1 group I member 2 (Rattus norvegicus) (UniProt Q9R1A7). As to the kind of experiment: qHTS assay for small molecule activators of the rat pregnane X receptor (rPXR) signaling pathway (AID 651751; call rule not given here; also: 0% is about no effect). The following applies: rPXR reporter cells, luciferase (One-Glo), 24 h.
Sequence of Nuclear receptor subfamily 1 group I member 2 (Rattus norvegicus) (Q9R1A7 whole entry, looked up): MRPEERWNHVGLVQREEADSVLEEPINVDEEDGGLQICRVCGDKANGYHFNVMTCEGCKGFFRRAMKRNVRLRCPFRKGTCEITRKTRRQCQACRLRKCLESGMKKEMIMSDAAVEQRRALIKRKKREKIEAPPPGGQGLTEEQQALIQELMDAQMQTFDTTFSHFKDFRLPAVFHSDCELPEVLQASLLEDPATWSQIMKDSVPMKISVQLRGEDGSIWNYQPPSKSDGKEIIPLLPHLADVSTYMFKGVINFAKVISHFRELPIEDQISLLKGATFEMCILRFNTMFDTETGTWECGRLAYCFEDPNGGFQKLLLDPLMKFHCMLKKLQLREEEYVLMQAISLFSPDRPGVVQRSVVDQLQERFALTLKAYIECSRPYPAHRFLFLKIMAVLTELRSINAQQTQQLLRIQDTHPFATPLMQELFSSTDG
[4] abbreviates: at 45.9 µM (top of the series), tumour line B.
Where [5] appears, read: at 45.9 µM (top of the series), tumour line D.
The mark [6] stands for this setting: at 46 µM (top of the series), tumour line A.
Where [7] appears, read: at 46.1 µM (top of the series), tumour line C.

For `CC(=O)N[C@@H](CS)C(=O)O`, the Potency result with C33A, in the assay with CASKI, with Es-2, in the assay with HeLa, in the assay on Hek293T and in the assay with JEG-3 was “inactive” in each case. Moreover, the Potency entry in the assay with OV90, with PA-1, with SKOV3, in the assay on Tov-21-G and in the assay with Tov112D was “inactive” throughout. The activity, negative = cell killing in assay [1] (setting [4]) was -7.88% (inactive); in [1] (setting [5]), -1.21% (inactive); in [1] (setting [6]), -28.2% (inactive); in [1] (setting [7]), -14.2% (inactive). Further, in [2], the call was inactive.
Consider `CN(C)c1cc(NC(=O)CNC(C)(C)C)c(O)c2c1C[C@@H]1C[C@H]3[C@H](N(C)C)C(=O)C(C(N)=O)=C(O)[C@@]3(O)C(=O)C1=C2O`, for which the Potency entry with C33A, with CASKI, in the assay with Es-2, in the assay with HeLa, in the assay on Hek293T and in the assay with JEG-3 was “inactive” in each case. The Potency entry in the assay with OV90, in the assay on PA-1, in the assay on SKOV3, with Tov-21-G and in the assay with Tov112D was “inactive” each time. Moreover, the activity, negative = cell killing in [1] (setting [4]) was 8.46% (inactive); in assay [1] (setting [5]) it was 6.87% (inactive); in assay [1] (setting [6]), -27.8% (inactive); in [1] (setting [7]), 0.651% (inactive).
Regarding `NCCS`, the Potency result in the assay on C33A, in the assay on CASKI, in the assay on Es-2, in the assay on HeLa, in the assay with Hek293T and in the assay with JEG-3 was “inactive” each time. In addition, the Potency result with OV90, with PA-1, in the assay with SKOV3, with Tov-21-G and in the assay on Tov112D was “inactive” throughout. Also, the activity, negative = cell killing was -3.94% (inactive) and -12.1% (inactive) in assay [1] (setting [4]); -6.82% (inactive) and -13.2% (inactive) in assay [1] (setting [5]); -8.15% (inactive) and -11.3% (inactive) in [1] (setting [6]); -12.7% (inactive) and -9.68% (inactive) in [1] (setting [7]).
For the compound `Cc1c(NC(=O)c2ccc(C(C)(C)C)cc2)cccc1-c1cn(C)c(=O)c(Nc2ccc(C(=O)N3CCOCC3)cc2)n1`, the Potency result in the assay with C33A, with CASKI, in the assay with Es-2, with HeLa, in the assay with Hek293T and with JEG-3 was “inactive” throughout. In addition, the Potency result in the assay with OV90, in the assay on PA-1, with SKOV3, in the assay on Tov-21-G and in the assay with Tov112D was “inactive” each time.
On to `O=C(O)c1cc(-c2ccccc2)nc2ccccc12`, for which the Potency result with C33A, with CASKI, in the assay on Es-2, in the assay with Hek293T, in the assay with JEG-3 and in the assay with OV90 was “inactive” throughout. The Potency result in the assay with PA-1, with Tov-21-G and in the assay with Tov112D was “inactive” in each case. Moreover, the Potency in the assay with HeLa was 50.1 µM (active) and inactive; with SKOV3, 28.2 µM (active) and inactive. Further, the results for the activity, negative = cell killing in assay [1] (setting [4]), in assay [1] (setting [5]) and in [1] (setting [7]) were -26% (inactive), -24.8% (inactive) and -23% (inactive), respectively. Also, the max response in assay [3] is -0.78% (inactive). Also, in assay [2], the outcome was inactive.
As for `CO[C@H]1C=CO[C@@]2(C)Oc3c(C)c(O)c4c(O)c(c5c(c4c3C2=O)NC2(CCN(CC(C)C)CC2)N=5)=NC(=O)C(C)=CC=C[C@H](C)[C@H](O)[C@@H](C)[C@@H](O)[C@@H](C)[C@H](OC(C)=O)[C@H]1C`, the Potency result in the assay on C33A, in the assay on CASKI, with Es-2, with HeLa, in the assay on Hek293T and with JEG-3 was “inactive” throughout. Besides, the Potency entry in the assay with OV90, with PA-1, with SKOV3, with Tov-21-G and with Tov112D was “inactive” in each case.
As for `Clc1ccc(Cn2c(CN3CCCC3)nc3ccccc32)cc1`, the Potency result in the assay on C33A, with CASKI, in the assay on Es-2, in the assay with HeLa, in the assay on Hek293T and with JEG-3 was “inactive” in each case. Besides, the Potency result in the assay on OV90, with PA-1, with SKOV3, in the assay with Tov-21-G and with Tov112D was “inactive” throughout. Moreover, the activity, negative = cell killing in assay [1] (at 20 µM (top of the series), tumour line C) is -7.94% (inactive); in assay [1] (at 21.2 µM (top of the series), tumour line B), -28.4% (inactive). Moreover, the Potency in [1] (tumour line A) is 2.51 µM (active).
Turning to `COc1cc2ncnc(Nc3ccc(F)c(Cl)c3)c2cc1OCCCN1CCOCC1`, the Potency result in the assay with C33A, with CASKI, with Es-2, in the assay with HeLa, in the assay with Hek293T and in the assay with JEG-3 was “inactive” in each case. For the same compound, the Potency result in the assay with OV90, with PA-1 and with Tov112D was “inactive” throughout. Further, the Potency is 10 µM (active) with SKOV3, 5.62 µM (active) in assay [1] (tumour line A), 17.8 µM (active) in assay [1] (tumour line B) and 8.91 µM (active) in assay [1] (tumour line D). Further, the activity, negative = cell killing in [1] (setting [7]) was -12.4% (inactive).
